Screens deposited in PubChem by The Scripps Research Institute Molecular Screening Center.
Hits are enriched below; roughly 3.4% of the tested compounds scored in any of these assays.
PAFAH1B3 FP inh: inhibitors of human PAFAH1B3. Q15102. recombinant PAFAH1B3, FP-rhodamine probe, fluorescence polarization. inhibition, % at 3.39 µM. hit rate 0.28% among 340,000. AID 492972;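 active means inhibition above the screen-wide average of all tested compounds plus 3 SD, cut at about 25% in these data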;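 further: 0% = enzyme with DMSO only and 100% = wells lacking PAFAH1B3 protein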
Target sequence (Q15102 whole entry, looked up): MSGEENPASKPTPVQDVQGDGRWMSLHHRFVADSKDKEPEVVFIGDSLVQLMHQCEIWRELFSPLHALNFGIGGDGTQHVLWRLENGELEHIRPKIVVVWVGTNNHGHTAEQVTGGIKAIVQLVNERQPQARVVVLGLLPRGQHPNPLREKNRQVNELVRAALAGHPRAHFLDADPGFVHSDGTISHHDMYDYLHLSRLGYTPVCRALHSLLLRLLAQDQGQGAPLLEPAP
PP1 inh: blocks human PP1-alpha phosphatase, a PP5 counter-screen; P62136; purified PP1alpha, OMFP fluorescence; inhibition, % at 6.7 µM; hit rate 0.9% among 320,000; AID 2235;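 active means inhibition above the mean inhibition of all tested compounds plus 3 SD, computed separately for each screening campaign, cut at about 15% in these data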
pPAFAH FP inh: inhibitors of human plasma PAF acetylhydrolase (pPAFAH) | Q13093 | recombinant pPAFAH, FP-rhodamine probe fluorescence polarization | inhibition, % at 3.39 µM | hit rate 1.5% among 330,000;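 active means inhibition above the mean inhibition across the screen plus 3 SD, cut at about 25% in these data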;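 further: inhibitors block binding of the rhodamine activity-based probe so polarization drops; 0% = enzyme with DMSO and 100% = wells lacking pPAFAH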
PP5 inh: PP5 (human) phosphatase inhibition | inhibition, % at 6.7 µM | purified PP5c, OMFP substrate fluorescence | P53041 | hit rate 0.18% among 320,000;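 active means inhibition above the campaign's mean inhibition across all tested compounds plus 3 SD, cut at about 9.5% in these data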;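 further: 0% = DMSO only and 100% = 100 µM cantharidin control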
PAFAH1B2 inh: PAFAH1B2 (human) inhibition. recombinant PAFAH1B2, FP-rhodamine activity probe, fluorescence polarization. inhibition, % at 3.39 µM. hit rate 1.2% among 340,000;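 active means inhibition above the mean of all tested compounds plus 3 SD, cut at about 24% in these data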;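 further: 0% = enzyme with DMSO and 100% = wells lacking PAFAH1B2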
Target sequence (P68402 whole entry, looked up): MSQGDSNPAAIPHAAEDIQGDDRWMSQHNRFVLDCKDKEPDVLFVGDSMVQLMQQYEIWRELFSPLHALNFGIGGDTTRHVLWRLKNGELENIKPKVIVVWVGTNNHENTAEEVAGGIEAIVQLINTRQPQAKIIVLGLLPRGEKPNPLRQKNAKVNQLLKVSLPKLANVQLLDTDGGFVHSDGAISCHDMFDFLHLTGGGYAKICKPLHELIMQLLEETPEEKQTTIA
PAFAH2 inh: inhibitors of human PAFAH2 | recombinant PAFAH2, FP-rhodamine activity probe, fluorescence polarization | hit rate 0.99% among 340,000 | Q99487 | inhibition, % at 3.39 µM;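 active means inhibition above the mean over all tested compounds plus 3 SD, cut at about 30% in these data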;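 further: inhibitors block probe labeling of enzyme so polarization drops; 0% = enzyme with DMSO and 100% = wells lacking PAFAH2 protein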
PAFAH2 confirm: confirmation of human PAFAH2 inhibitors; shares compounds with PAFAH2 inh; recombinant PAFAH2, FP-rhodamine activity probe, fluorescence polarization; inhibition, % at 3.39 µM; hit rate 65% among 2,300; AID 493030;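 active means mean inhibition over three repeats above a set limit taken from the earlier primary screen, cut at about 30% in these data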;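 further: inhibitor blocks binding of rhodamine activity probe so polarization falls; 0% = enzyme with DMSO and 100% = wells lacking PAFAH2 protein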
An asterisk follows results filed as active.

For Cc1cc(NC(=O)C(C)SCC(=O)NCc2ccc(F)cc2)no1 (stereo unspecified) the results were PAFAH1B3 FP inh 0.6, PP1 inh -0.8, pPAFAH FP inh -2.2, PP5 inh 2.0, PAFAH1B2 inh 0.9 and PAFAH2 inh 0.1.
COc1ccc(-c2nn(C)c(=O)c3ccccc23)cc1CNC(=O)NC1CCCCC1 was read as PP1 inh 7.7, pPAFAH FP inh -5.8 and PP5 inh 3.5.
For O=[N+]([O-])c1cc(Cl)cc(/C=N/Nc2nc3ccccc3s2)c1O the results were PAFAH1B3 FP inh 18.0, PP1 inh -2.1, pPAFAH FP inh 12.7, PP5 inh 1.7, PAFAH1B2 inh 4.9, PAFAH2 inh 65.0* and PAFAH2 confirm 46.0*.
For C/C(=N/O)c1no[n+]([O-])c1/C(C)=N\O the results were PAFAH1B3 FP inh 8.3, PP1 inh -3.1, pPAFAH FP inh 1.8, PP5 inh 0.1, PAFAH1B2 inh 8.5 and PAFAH2 inh 6.2.
For Cc1cc(=O)oc2c3c(cc(OCC(=O)NCCC(=O)O)c12)OC(C)(C)CC3 the results were PAFAH1B3 FP inh -0.2, PAFAH1B2 inh -2.0 and PAFAH2 inh -1.5.
Screening CCCCc1nc(C(N)=O)c2[nH]c(=O)n(-c3ccc(OCC)cc3)c2n1 returned PAFAH1B3 FP inh 7.3, PP1 inh -0.5, pPAFAH FP inh 3.9, PP5 inh 1.5, PAFAH1B2 inh 4.4 and PAFAH2 inh 2.3.
Screening Cc1onc(-c2ccccc2Cl)c1C(=O)NNC(=O)c1cccc(F)c1 returned PAFAH1B3 FP inh 0.7, PP1 inh -1.6, pPAFAH FP inh 5.8, PP5 inh 0.8, PAFAH1B2 inh 3.5 and PAFAH2 inh 0.0.
`O=C(OCC(=O)C12CC3CC(CC(C3)C1)C2)c1ccc(CO)cc1` gave PAFAH1B3 FP inh 5.1, PP1 inh -3.2, pPAFAH FP inh -0.3, PP5 inh -0.7, PAFAH1B2 inh 18.5, PAFAH2 inh 80.2* and PAFAH2 confirm 83.0*.
For Cc1noc(C)c1C(=O)NC(C)C12CC3CC(CC(C3)C1)C2 (stereo unspecified) the results were PAFAH1B3 FP inh -3.3, PP1 inh 3.0, pPAFAH FP inh -1.9, PP5 inh 2.9, PAFAH1B2 inh 22.6 and PAFAH2 inh -4.7.
Cc1nn(-c2ccccc2)c(C)c1C(=O)OCC(=O)Nc1ccccc1 was read as PAFAH1B3 FP inh 2.7, PP1 inh -0.8, pPAFAH FP inh 2.2, PP5 inh 1.5, PAFAH1B2 inh 7.1, PAFAH2 inh 55.1* and PAFAH2 confirm 42.8*.
`CC(=O)Nc1c(Br)cc2c(c1Br)C(=O)c1ccccc1-2` gave PAFAH1B3 FP inh 5.0, PAFAH1B2 inh 7.0 and PAFAH2 inh 3.2.
Screening O=C(c1cc(C2CC2)nn1-c1ccccc1)N1CCN(c2ccc(O)cc2)CC1 returned PAFAH1B3 FP inh -0.8, PAFAH1B2 inh 7.1 and PAFAH2 inh 2.4.
`CCN1C=C(C(=O)c2ccccc2)C(=O)CC1` gave PAFAH1B3 FP inh -0.9, PAFAH1B2 inh 3.6 and PAFAH2 inh 6.0.
Screening CCOC(=O)c1c(-c2ccccc2)oc2ccc(OCC(=O)NNC(=O)CCCC(=O)O)cc12 returned PAFAH1B3 FP inh 23.2, PAFAH1B2 inh 17.1, PAFAH2 inh 40.6* and PAFAH2 confirm 3.3.
Cc1ccc(Cl)cc1NC(=O)COC(=O)CC1CCCCC1 was read as PAFAH1B3 FP inh 6.3, PP1 inh -0.6, pPAFAH FP inh 13.0, PP5 inh 4.4, PAFAH1B2 inh 10.8, PAFAH2 inh 31.4* and PAFAH2 confirm 22.4.
